Bioassay records (PubChem)
IL-1B inflam inh = inhibitors of inflammasome signaling (IL-1 beta secretion); THP-1 LPS/ATP IL-1B secretion, AlphaLISA, 16 h; active compounds read low; activity change, % at 57.5 µM; 360,000 compounds, 4.7% hits; AID 743279; in the data active means activity change below about -50%; inconclusive means mostly about -30% to -49%; further: on the % scale 0 is the no-effect control and ±100 the full control effect
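Secreted IL-1B measured by AlphaLISA bead assay after 16 h compound exposure of THP-1 cells; compounds (final up to 57.5 uM) added 1 h before LPS (250 ng/mL) and ATP (1.25 mM) stimulation; lower signal means less secretion.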
TDP1 cell noCPT = qHTS for Inhibitors of human tyrosyl-DNA phosphodiesterase 1 (TDP1): qHTS in cells in absence of CPT; DT40 Tdp1-/- hTDP1 cells, no CPT, ATP luminescence, 48 h; AID 686978, 2013; 420,000 compounds, 15% hits; Potency, µM (titrated, usually from 46.2 µM), without a hit: top-dose activity change, negative = growth inhibition, most hits filed as inhibitors; further: potency means the concentration at half of the fitted maximal effect; on the % scale 0 is the no-effect control and ±100 the full control effect; nearly all actives have a fitted effect of over 55% in size
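Cells were dispensed at 400 per well, compounds added by pin tool, plates incubated ≥48 hr at 37 °C, then CellTiter-Glo added for 30 min at room temperature before luminescence reading. Line: DT40 Tdp1-/- complemented with hTDP1; camptothecin omitted.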
HepG2 viability = kills HepG2 cells in TGF-b inhibitor counter-screen. HepG2 CAGA-GFP viability, ATP luminescence, 18 h. AID 588856. 410,000 compounds, 0.76% hits. Potency, µM (doses to about 46.1 µM), without a hit: top-dose activity change, negative = cytotoxicity, actives largely listed as cytotoxic; further: potency means the concentration at half of the fitted maximal effect
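HepG2 CAGA-GFP cells (1000/well, DMEM with 1% FBS) received compound, then TGF-beta at 500 pg/mL final, and were incubated 18 hours at 37 degrees C. Viability was read by CellTiter-Glo luminescence. Media-only wells were set as complete cell-killing and DMSO as no toxicity.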
TDP1 cell CPT = DT40-hTDP1 cell growth loss with CPT. AID 686979. Potency, µM (doses to about 46.2 µM), for the others: at the highest dose activity change, negative = growth inhibition, hits mostly inhibitors. chicken DT40 Tdp1-/-;hTDP1 cells + 20 nM CPT, ATP luminescence, 48 h. 420,000 compounds, 12% hits; further: potency means the concentration at half of the fitted maximal effect; on the % scale 0 is the no-effect control and ±100 the full control effect; nearly all actives have a fitted effect of over 55% in size
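Chicken DT40 Tdp1-/- cells complemented with human TDP1, 400 cells/well, exposed to compounds plus 20 nM camptothecin for at least 48 h at 37 C; viability read as ATP content by CellTiter-Glo luminescence.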
TGFb SMAD3 inh = inhibitors of TGF-b signaling; AID 588855; Potency, µM (series often up to 46.1 µM), inactives show at the highest dose activity, negative = inhibition, most hits filed as inhibitors; HepG2 CAGA-GFP TGF-b/SMAD3 reporter, GFP fluorescence, 18 h; TGF-beta stimulated, 500 pg/mL final; 410,000 compounds, 1.2% hits; further: potency means the concentration at half of the fitted maximal effect; on the % scale 0 is the no-effect control and ±100 the full control effect; nearly all actives have a fitted effect of over 65% in size
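Using HEPG2 CAGA-GFP reporter cells at 1000 cells/well, we pinned test compounds, stimulated with recombinant TGF-beta (500 pg/mL final) and measured total well GFP after 18 h.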
TDP1 inh = inhibitors of human tyrosyl-DNA phosphodiesterase TDP1 | 350,000 compounds, 0.28% hits | AID 485290 | recombinant TDP1, AlphaScreen DNA substrate cleavage | Potency, µM (titrated, usually from 130 µM), inactives show at the top dose activity change, negative = inhibition, hits mostly inhibitors; further: potency means the concentration at half of the fitted maximal effect; on the % scale 0 is the no-effect control and ±100 the full control effect; nearly all actives have a fitted effect of over 40% in size
Target sequence (Q9NUW8 whole entry, looked up): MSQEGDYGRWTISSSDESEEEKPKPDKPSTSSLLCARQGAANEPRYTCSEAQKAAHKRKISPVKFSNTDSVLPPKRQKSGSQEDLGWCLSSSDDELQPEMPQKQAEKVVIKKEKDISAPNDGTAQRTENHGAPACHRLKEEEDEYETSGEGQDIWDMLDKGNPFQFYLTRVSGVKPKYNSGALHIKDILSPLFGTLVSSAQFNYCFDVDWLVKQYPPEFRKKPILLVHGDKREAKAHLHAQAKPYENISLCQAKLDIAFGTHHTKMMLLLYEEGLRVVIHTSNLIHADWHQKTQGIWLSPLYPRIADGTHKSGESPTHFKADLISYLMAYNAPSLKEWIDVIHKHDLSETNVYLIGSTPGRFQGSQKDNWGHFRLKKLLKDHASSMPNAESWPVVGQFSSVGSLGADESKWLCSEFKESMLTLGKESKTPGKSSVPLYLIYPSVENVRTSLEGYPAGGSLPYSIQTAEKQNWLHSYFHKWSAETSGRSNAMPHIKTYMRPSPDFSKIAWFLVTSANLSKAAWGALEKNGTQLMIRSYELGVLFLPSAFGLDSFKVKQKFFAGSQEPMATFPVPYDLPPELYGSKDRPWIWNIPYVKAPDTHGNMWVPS
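E. coli-derived human Tdp1, 1 nM final. Cpd preinc 15 min RT; substrate 15 nM final, 5 min RT; AS bead mix 10 ug/ml final, 10 min RT. Signal loss = tyrosine-FITC cleavage. No-enzyme wells = max signal.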
An asterisk follows results filed as active; ! = not active in a repeat; [ ] = dose if it differs, or a comment. Only some compounds are listed: those with a hit (about 19% of all), similar ones and a draw of the others. Unless noted, the call rests on the fitted dose curve; in most records, active means well fitted curve in the direction sought with a large enough effect; inconclusive means small, poorly fitted or top-dose-only effect, or another doubt; inactive means no such curve, though single readings can be large; an effect the other way counts as inactive or inconclusive.

Screening CCCCC[C@H]1CCCCC[C@@H](O)C[C@H](O)[C@H](O)/C=C/C(=O)O1 returned IL-1B inflam inh 0, TDP1 cell noCPT inconclusive and TDP1 cell CPT inconclusive.
For Cn1nc(-c2ccc(C(=O)Nc3ccc(OC(F)(F)F)cc3)cc2)c2ccccc2c1=O the results were TDP1 cell noCPT 16µM*, HepG2 viability -20%, TDP1 cell CPT 9.2µM*, TGFb SMAD3 inh inconclusive and TDP1 inh 12%.
CCN(CC)C(=O)Oc1ccc2cc(Br)ccc2c1 was read as IL-1B inflam inh -11, TDP1 cell noCPT inconclusive, HepG2 viability 6%, TDP1 cell CPT -30%, TGFb SMAD3 inh -19% and TDP1 inh -4%.
Screening CC(C)[C@@]1(NC(=O)[C@@H]2C[C@@H]3c4cccc5[nH]cc(c45)C[C@H]3N(C)C2)O[C@@]2(O)C3CCCN3C(=O)[C@H](Cc3ccccc3)N2C1=O (stereo partly drawn) returned TDP1 inh 20%[56.1 µM].
Screening Cc1cnc(SCc2ccccn2)nc1C1CCCN(C(=O)c2ccc(-c3ccccc3F)cc2)C1 (stereo not drawn) returned TDP1 cell noCPT 23µM* and TDP1 cell CPT inconclusive.
`O=NN(c1ccccc1)c1ccccc1` gave TDP1 inh 9%.
For Brc1ccccc1-c1ccccc1 the results were IL-1B inflam inh -18, TDP1 cell noCPT -8%, HepG2 viability -10%, TDP1 cell CPT -18%, TGFb SMAD3 inh 5% and TDP1 inh -6%.
Cn1cc(C(=O)OCC(=O)NC2CCCC2)c2ccccc21 was read as IL-1B inflam inh -8, TDP1 cell noCPT -22%, HepG2 viability 6%, TDP1 cell CPT -13%, TGFb SMAD3 inh 4% and TDP1 inh 2%.
C=CCn1c(O)c(N=Nc2c(C)n(C)n(-c3ccccc3)c2=O)c(=O)[nH]c1=S was read as IL-1B inflam inh 24, TDP1 cell noCPT 9.2µM*, HepG2 viability 11%, TDP1 cell CPT 16µM*, TGFb SMAD3 inh 1% and TDP1 inh 0%.
For CCCCCCC(=O)c1c(O)n(-c2ccccc2OC)c(=O)[nH]c1=O (tested in a mixture with another compound) the results were IL-1B inflam inh 15, TDP1 cell noCPT 3%, HepG2 viability -9%, TDP1 cell CPT 12%, TGFb SMAD3 inh 3% and TDP1 inh 3%.
Screening Cn1c(O)c(C(=Nc2ccccc2)SCc2ccccc2Cl)c(=O)n(C)c1=O returned IL-1B inflam inh inconclusive, TDP1 cell noCPT 8.2µM*, HepG2 viability -20%, TDP1 cell CPT 5.8µM*, TGFb SMAD3 inh -19% and TDP1 inh -3%.
For Cc1[nH]c2ccccc2c1CN(C)C the results were TDP1 cell noCPT inconclusive, TDP1 cell CPT inconclusive and TDP1 inh 12%.
c1ccc2c(c1)Nc1ccccc1S2 was read as IL-1B inflam inh 4, TDP1 cell noCPT 34µM*!, HepG2 viability -3%, TDP1 cell CPT 5.3µM*!, TGFb SMAD3 inh 3% and TDP1 inh 13%.
For COc1cc2[nH]c(=O)n(-c3ccccc3)c(=O)c2cc1OC the results were IL-1B inflam inh -21, TDP1 cell noCPT 8%, HepG2 viability 2%, TDP1 cell CPT -11%, TGFb SMAD3 inh 3% and TDP1 inh 2%.
Screening CN(Cc1ccc(OC(F)F)cc1)C(=O)c1ccccc1Sc1ccccc1C#N returned IL-1B inflam inh inconclusive, TDP1 cell noCPT inconclusive, HepG2 viability -15%, TDP1 cell CPT inconclusive and TGFb SMAD3 inh -25%.
`O=c1c2cc(N3CCOCC3)ccc2[nH]c(=S)n1Cc1ccc(Cl)cc1` gave IL-1B inflam inh 0, TDP1 cell noCPT 15µM*, HepG2 viability 1%, TDP1 cell CPT 21µM*, TGFb SMAD3 inh 0% and TDP1 inh -2%.
`COc1cc(/C=C/C(=O)c2c(O)n(CCc3ccccc3)c(=O)[nH]c2=O)ccc1O` gave IL-1B inflam inh -99*, TDP1 cell noCPT 10µM*, HepG2 viability -6%, TDP1 cell CPT 13µM*, TGFb SMAD3 inh 0% and TDP1 inh 3%.
Screening CCCCC[C@@H]1CCCCC[C@@H](O)C[C@@H](O)[C@@H](O)/C=C/C(=O)O1 returned IL-1B inflam inh -15, TDP1 cell noCPT -34% and TDP1 cell CPT inconclusive.
For COc1ccc(C(C)(C)C)cc1NC(=O)CCCn1c(=O)oc2ccccc21 the results were IL-1B inflam inh -14, TDP1 cell noCPT inconclusive, HepG2 viability 2%, TDP1 cell CPT -24%, TGFb SMAD3 inh -6% and TDP1 inh 3%.
For CCC1(O)CCC2C3CCC4=CC(=O)CCC4C3CCC21CC (stereo not drawn) the results were IL-1B inflam inh 16, TDP1 cell noCPT 21µM*, HepG2 viability -24%, TDP1 cell CPT 23µM* and TGFb SMAD3 inh 0%.
Screening COC(=O)C1=C(c2ccc(OCc3ccccc3)cc2)C[C@@H]2CC[C@H]1N2C returned IL-1B inflam inh -14, TDP1 cell noCPT 23µM*, HepG2 viability -30%, TDP1 cell CPT 16µM* and TGFb SMAD3 inh -6%.
Cc1ccc(O)c(C(=O)c2cc(C(=O)NCc3ccccc3)c(=O)n(Cc3ccccc3)c2)c1 was read as IL-1B inflam inh -30, TDP1 cell noCPT 12µM*, HepG2 viability 6%, TDP1 cell CPT 7.3µM*, TGFb SMAD3 inh -10% and TDP1 inh 5%.
Screening CC12Cc3cn[nH]c3C=C1CCC1C2CCC2(C)C1CCC2(C)O (stereo not drawn) returned IL-1B inflam inh -91*, TDP1 cell noCPT inconclusive, HepG2 viability 29%, TDP1 cell CPT inconclusive and TGFb SMAD3 inh 19%.
Screening Cc1cccc(Cn2cc(C=O)c3ccccc32)c1 returned IL-1B inflam inh -24, TDP1 cell noCPT inconclusive, HepG2 viability -35%, TDP1 cell CPT inconclusive and TGFb SMAD3 inh 1.1µM*.
`c1ccc(CN2CCNCC2)cc1` gave TDP1 cell noCPT -8%[166 µM] and TDP1 cell CPT 11%[166 µM].
COc1ccc(C(=O)NC(=S)NNC(=O)c2cccnc2)cc1 was read as IL-1B inflam inh 32, TDP1 cell noCPT inconclusive, HepG2 viability 2%, TDP1 cell CPT inconclusive, TGFb SMAD3 inh -4% and TDP1 inh 15%.
`CCC(=O)N1CC(=O)Nc2ccc(C)cc2C1c1ccc(F)cc1` (stereo not drawn) gave TDP1 cell noCPT 9.2µM*, HepG2 viability 1%, TDP1 cell CPT 3.7µM*, TGFb SMAD3 inh 19% and TDP1 inh 6%.
